Results taken from PubChem BioAssay AID651719 (The Scripps Research Institute Molecular Screening Center, 2012).
The campaign covered roughly 360,000 compounds. About 1,600 (0.44%) were called active.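 How the source made its calls: active means inhibition above the screen-wide average plus 3 SD (cut at about 13% in these data); inactive means the rest.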 Many of the other results were omitted from the sample, so actives are more common in it than they were.

These compounds were tested against Galanin receptor type 3 (Homo sapiens) (UniProt O60755) (assay: GalR3 antagonists in HEK293 cells, primary screen, cell-based, fluorescence readout (AID 651719;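 further: forskolin and galanin both at EC90 stimulate the cells; cAMP rise reported by CNG channel membrane potential dye signal; 0% = forskolin plus galanin with DMSO and 100% = forskolin alone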)). Conditions: HEK293 GalR3-CNG cAMP membrane potential fluorescence; at 3 µM; stronger effect = higher value; galR3 body fused to GalR1 C-terminus.
Sequence of Galanin receptor type 3 (Homo sapiens) (O60755 1-299 limits assumed): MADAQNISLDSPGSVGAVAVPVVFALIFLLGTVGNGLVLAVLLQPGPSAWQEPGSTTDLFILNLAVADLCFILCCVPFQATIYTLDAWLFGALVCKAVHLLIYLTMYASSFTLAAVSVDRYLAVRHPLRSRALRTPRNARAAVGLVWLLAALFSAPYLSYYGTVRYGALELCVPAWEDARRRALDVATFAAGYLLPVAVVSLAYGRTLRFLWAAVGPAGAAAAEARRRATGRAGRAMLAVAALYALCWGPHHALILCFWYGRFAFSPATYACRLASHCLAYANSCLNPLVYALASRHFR

inhibition, active:
C=CCC1(CC=C)CCCN1C(=O)c1cc(COc2ccc(-n3cncn3)cc2)on1 80.6%
COc1ccc(N(C(=O)CNC(=O)c2ccco2)C(C(=O)NCC2CCCO2)c2ccccc2)cc1Cl (stereo unspecified) 17.1%
COC(=O)c1cccc([N+](=O)[O-])c1CS(=O)(=O)c1ccc(C)cc1 13.8%
CCOc1ccc(Br)cc1CSC(=N)N 58.7%
COc1ccc(-c2[nH]nc3c2C(c2ccncc2)C(C#N)=C(N)O3)cc1 (stereo unspecified) 16.3%
Cc1cc(C)c(C#N)c(SCc2[nH]nc3c2C(c2ccccc2)C(C#N)=C(N)O3)n1 (stereo unspecified) 34.7%
Cn1c(CN2CCOCC2)nc2cc(NC(=O)c3ccc(Cl)cc3)ccc21 74.6%
CCCCCCCCn1c2c(c(=N)c3c1CCC3)CCCC2 30.2%
COc1ccc(C2Nc3ccccc3C(=O)N2c2ccc(Cl)cc2)cc1Cn1cc([N+](=O)[O-])cn1 (stereo unspecified) 28.1%
CC(C)[C@@H](C(=O)OCC(=O)c1ccc2c(c1)NC(=O)CO2)N1C(=O)c2ccccc2C1=O 42.5%
O=C(Nc1ccccc1Cl)/C(Cl)=C(\Cl)S(=O)c1ccccc1 (stereo unspecified) 16.2%
Cc1ccc(F)cc1NC(=O)Cc1nn(C)c(=O)c2ccccc12 41.5%
Nc1nonc1-n1nnc(C(=O)N/N=C/c2cc(Br)ccc2O)c1CSC1=NCCS1 76.9%
c1coc(CNc2ncnc3ccccc23)c1 82.2%
COc1ccc(CCNc2nc3ccc(C)cc3n3cnnc23)cc1OC 18.6%
OC[C@@H]1CN(Cc2ccc(-c3ccccc3)cc2)C[C@H](n2cnc3c(NC4CCCC4)ncnc32)O1 27.1%
CC(=O)N1CCCc2cc(S(=O)(=O)N3CCCC(C(=O)N4CCN(c5cccc(Cl)c5)CC4)C3)ccc21 (stereo unspecified) 77.3%

inhibition, inactive:
CCCc1nc2c([nH]1)C(c1cccnc1)C(C#N)=C(N)O2 (stereo unspecified) -0.27%
Brc1ccc(COCCc2cn(Cc3ccccc3)c3ccccc23)cc1 3.44%
CC(C)(C)n1nc(C2CC2)c(Br)c1NC(=O)c1ccccc1F -6.97%
COc1cc2c(cc1OC)CN(C(=O)c1cc(S(=O)(=O)N3CCCCC3)ccc1Cl)CC2 -3.04%
C[C@H](O)[C@@H]1C(=O)N2CCc3c([nH]c4c(-c5ccc6c(c5)OCO6)cccc34)[C@@H]2C[C@@H]1N(C)C(=O)c1ccco1 -7.36%
CCCn1nc(C(=O)NNC(=O)CCOc2ccccc2OCC)c2ccccc2c1=O -2.63%
c1ccc(CNc2ncnc3[nH]ncc23)cc1 -4.19%
O=C(NCCSCc1ccccc1)c1ccc(Cl)c(S(=O)(=O)N2CCOCC2)c1 -7.04%
COc1ccc(OC)c(C(=O)NC2CCCc3c2cnn3-c2cc(C)cc(C)c2)c1 (stereo unspecified) -8.72%
COC(=O)C1=C(C)N(Cc2ccccc2C(F)(F)F)C(=NCC2CC2)NC1c1cccc(Cl)c1 (stereo unspecified) -5.91%
COC(=O)Cc1nnn2c1[C@H](C)[C@H](c1ccccc1Br)OCC2 -3.41%
COC(=O)Cc1nnn2c1[C@H](C)[C@@H](OC)c1cc(Br)ccc1-2 -5.13%
CN(C)C(=O)N1CCN(C(=O)[C@@H](Cc2ccccc2)NC(=O)[C@H]2O[C@@H](n3ccc(N)nc3=O)[C@H](O)[C@@H]2O)CC1 -7.47%
CCOc1ccccc1C(=O)N1CCC[C@@H]1C(=O)N1CCC[C@H]1C(=O)NCc1ccccc1 -4.67%
Fc1cccc2ncnc(OCc3ccccc3)c12 -3.41%
CC(C)[C@H]1COCCS(=O)(=O)N1Cc1ccccc1-c1cccc2c1sc1ccccc12 -3.29%
COc1ccccc1CCn1cnc(-c2ccccc2)c1C(C)C -9.98%
CCCCCCCCN1C(=O)[C@@H](CC(=O)NCc2ccccc2)C[C@@]2(C(=O)OC)C1=C[C@H](C(C)(C)C)O[C@@H]2C -6.16%
CC(C[N+](C)(C)C)OC(N)=O (stereo unspecified) -2.23%
COc1cccc(-c2cc(CNC(=O)[C@@H](Cc3ccccc3)NC(=O)[C@H]3O[C@@H](n4cnc(C(N)=O)n4)[C@H](O)[C@@H]3O)no2)c1 -7.28%
O=C(CCc1ccccc1)Nc1nn[nH]n1 -3.85%
Cc1ccc(S(=O)(=O)NC(=O)c2cccc(C)c2)cc1 -0.66%
O=C(C(=O)N1CCC(CNC(=O)c2cccnc2Cl)CC1)c1cccs1 -2.12%
CCOC(=O)N1CCN(Cc2nc3cc(NC(C)=O)ccc3n2C)CC1 -9.27%
CC1CCCN(c2cccc3c2S(=O)(=O)N(Cc2ccc(F)cc2)[C@@H](C)[C@H](c2ccccc2)O3)C1 (stereo partly specified) -4.47%
C[C@@H]1CN([C@H](C)CO)C(=O)CCCn2cc(nn2)CO[C@H]1CN(C)C(=O)Nc1ccc(N2CCCCC2)cc1 -3.62%
Cc1ccc(C)c(CN2CCC(CNC(=O)C3CCCN(c4ncnc5c4nc4n5CCCCC4)C3)CC2)c1 (stereo unspecified) -1.9%
CC(C)(C)C(c1nc2ccccc2[nH]1)n1c(Cc2csc3ccccc23)nc2ccccc21 (stereo unspecified) -6.57%
CN1CCCCC(NC(=O)C(C)(C)C)C1=O (stereo unspecified) -7.34%
O=C(O)Cn1cnc2c(NCc3ccccc3)ncnc21 -5.71%
COc1ccc(NC(=O)c2ccco2)cc1NC(=O)c1ccc(C#N)cc1F -2.95%
C[C@@H]1ON(C)[C@H]2C[C@H]3c4cc(N5CCOCC5)ccc4CCN3C[C@@H]12 -4.65%
CC(C)C[C@H](NC(=O)CC1CCCC1)C(=O)N1CCC[C@H]1C(=O)NCc1ccccc1 1.69%
CCOc1ccc(Br)cc1S(=O)(=O)N1CCC(C(=O)O)CC1 -0.52%
Cc1ccc(NC(=O)N2c3ccccc3SC2c2ccco2)c(C)c1 (stereo unspecified) -5.21%
CC1(C)Cc2c(cnn2-c2cccc(F)c2)C(NC(=O)c2cc[n+]([O-])cc2)C1 (stereo unspecified) -2.25%
COc1cc(Nc2nc3ccc(Cl)cc3n3cnnc23)cc(OC)c1OC -10.3%
COc1cccc(CNC(=O)[C@H]2CCCN2C(=O)[C@H]2CCCN2C(=O)C2CCCCC2)c1 -6.3%
O=C1Nc2ccccc2C1=NN=Cc1ccco1 -6.76%
Cn1c(N)c(C(=O)COC(=O)COc2ccc(Cl)cc2)c(=O)n(C)c1=O -5.52%
OC[C@@H]1CN(Cc2cccs2)C[C@H](n2cnc3c(NC4CCCC4)ncnc32)O1 -8.57%
COC(=O)c1ccccc1NC(=O)CSc1n[nH]c(-c2ccncc2)n1 -2.72%
Cn1cnc([N+](=O)[O-])c1Sc1n[nH]c(N)n1 -10.2%
COc1ccc(OC)c(NC(=O)CSc2nc(-c3ccccc3)cc(=O)[nH]2)c1 -1.18%
COC(=O)[C@]12C[C@H](CC(=O)NCc3ccccc3)C(=O)N(CCC3=CCCCC3)C1=C[C@H](C(C)(C)C)O[C@@H]2C -4.94%
O=C(CSc1nnc(-c2ccco2)n1CC1CCCO1)c1ccccc1 (stereo unspecified) -2.73%
CC1CN(c2nc(Nc3ccccc3)nc(N)c2[N+](=O)[O-])CC(C)O1 (stereo unspecified) -0.56%
Clc1c(OCCCn2ccnc2)ccc2ccccc12 -12.1%
COc1cccc(CNC(=O)[C@H]2CCCN2C(=O)[C@H]2CCCN2C(=O)c2ccc(F)cc2)c1 -5.33%
Cc1cc2c(nc1C)CCCN2C -4.98%
COc1ccc(CN2CCCC(C(=O)c3ccc(Cl)cc3)C2)cc1Cn1cncn1 (stereo unspecified) -0.72%
COC(=O)[C@]12C[C@H](CC(=O)N3CCN(C(=O)C4CC4)CC3)C(=O)N(Cc3ccc4c(c3)OCO4)C1=C[C@H](C(C)(C)C)O[C@@H]2C -5.6%
CCN1C(=O)N[C@@H]2C[C@H](C(=O)N3CCCC3)[C@H](C)[C@H](c3ccccc3)C[C@@H]21 -5.5%
O=C(/C=C/c1c(Cl)cccc1Cl)NCc1ccccc1 -6.6%
Cc1[nH]c2ccccc2c1CC(=O)Nc1ccc(Nc2cccnc2)c(-c2cccc(Cl)c2)c1 -2.4%
CCN(CC(=O)NCc1ccc(Cl)cc1)C(=O)c1c(C)noc1C -4.16%
CC(C)CNc1cccc2c1S(=O)(=O)N[C@H](CC(C)C)CO2 -4.83%
N#Cc1ccc(OCCCN2CCC(C(O)(c3ccccc3)c3ccccc3)CC2)c(F)c1 -9.27%
O=C(Nc1ccccc1Cl)c1ccccc1S(=O)(=O)c1ccccc1[N+](=O)[O-] 0.75%
COc1ccc(C(C)(O)c2nc(-c3ccc(C)c(C)c3)cs2)cc1 (stereo unspecified) -5.12%
Nc1nc2c(ncn2[C@@H]2O[C@H](C(=O)N[C@@H](Cc3ccccc3)C(=O)NCc3ccccc3)[C@@H](O)[C@H]2O)c(=O)[nH]1 -5.49%
COCc1c(C(=O)N/N=C\c2cccnc2)nnn1-c1nonc1N -5.53%
COc1ccc(-c2cc(C(=O)N(C)Cc3ccc(OC)c(OC)c3OC)c3ccccc3n2)cc1OC 2.03%
COc1cc(NC(=O)CSc2ccc(-c3cccnc3)nn2)cc(OC)c1 -2.54%
